Experimental data from PubChem BioAssay (NCATS).
Inconclusive results are not listed. The source made the active and inactive calls. Calls follow the shape of the dose curve; as a rule, active = well fitted curve in the direction sought with a large enough effect; inconclusive = small, poorly fitted or top-dose-only effect, or another doubt; inactive = no such curve, though single readings can be large; an effect the other way counts as inactive or inconclusive.

Assays:
[1] = target: Metallo-beta-lactamase type 2 (Klebsiella pneumoniae) (UniProt C7C422); assay: qHTS to identify inhibitors of the New Delhi Metallo-beta-lactamase (NDM): assay validation screen against the NCATS LOPAC Collection (AID 1794843); settings: NDM-1 enzyme, nitrocefin hydrolysis, absorbance 485 nm; series mostly up to 38.4 µM;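 also: nitrocefin turnover by NDM-1 measured as 485 nm absorbance at plateau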
Sequence of Metallo-beta-lactamase type 2 (Klebsiella pneumoniae) (C7C422 whole entry, looked up): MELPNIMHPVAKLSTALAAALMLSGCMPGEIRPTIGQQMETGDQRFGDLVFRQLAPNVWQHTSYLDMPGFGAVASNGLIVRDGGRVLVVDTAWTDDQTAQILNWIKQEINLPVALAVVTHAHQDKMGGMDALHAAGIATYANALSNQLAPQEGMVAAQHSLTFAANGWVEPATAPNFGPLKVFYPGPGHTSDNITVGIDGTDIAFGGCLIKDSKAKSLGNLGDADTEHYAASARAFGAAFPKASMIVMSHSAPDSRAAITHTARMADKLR
Outline: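 NDM-1 at 2 nM final in 50 mM HEPES pH 7.0 with 1 uM ZnSO4 and 0.01% Tween20 was preincubated with library compounds in DMSO. Nitrocefin (50 uM stock) was then added, and absorbance at 485 nm was read at the kinetic plateau.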

[2] = target: Glutathione peroxidase 1 (Homo sapiens) (UniProt P07203); assay: Primary qHTS Assay for Inhibitors of Recombinant Selenoprotein Glutathione Peroxidase 1 (GPX1) (AID 1845191); settings: recombinant GPX1, GR-coupled NADPH fluorescence, 15 min; series mostly up to 48.8 µM; also: nearly all actives have a fitted effect of over 65% in size
Sequence of Glutathione peroxidase 1 (Homo sapiens) (P07203 whole entry, looked up): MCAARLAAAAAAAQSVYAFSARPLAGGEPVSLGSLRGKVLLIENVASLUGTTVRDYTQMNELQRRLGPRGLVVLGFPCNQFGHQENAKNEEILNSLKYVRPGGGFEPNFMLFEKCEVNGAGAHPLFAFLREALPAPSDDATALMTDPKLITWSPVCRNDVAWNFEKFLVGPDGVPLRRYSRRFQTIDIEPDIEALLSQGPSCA
Outline: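 10 nM GPX1 + cpd, 30 min RT; start w/ 1 mM GSH, 0.5 mM cumene hydroperoxide, 0.5 mM NADPH, 100 nM GR, 0.01% BSA; buffer 50 mM Tris-HCl pH 7.5, 2 mM EDTA, 150 mM NaCl; Fl 340/450, 0 & 15 min.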

[3] = target: Phospholipid hydroperoxide glutathione peroxidase GPX4 (Homo sapiens) (UniProt P36969); assay: Primary qHTS Assay for Inhibitors of Recombinant Selenoprotein Glutathione Peroxidase 4 (GPX4) (AID 1845192); settings: recombinant GPX4, GR-coupled NADPH fluorescence, 15 min; series mostly up to 50 µM; also: nearly all actives have a fitted effect of over 65% in size
Sequence of Phospholipid hydroperoxide glutathione peroxidase GPX4 (Homo sapiens) (P36969 whole entry, looked up): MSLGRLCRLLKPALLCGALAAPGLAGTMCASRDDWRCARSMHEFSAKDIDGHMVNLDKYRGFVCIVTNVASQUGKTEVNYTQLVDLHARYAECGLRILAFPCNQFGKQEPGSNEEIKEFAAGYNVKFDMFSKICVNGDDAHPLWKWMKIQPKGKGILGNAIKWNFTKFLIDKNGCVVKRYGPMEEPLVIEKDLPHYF
Outline: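 NADPH consumption, followed by fluorescence at 340/450 nm between 0 and 15 min, reports GPX4 activity via coupled glutathione reductase (100 nM). Enzyme 200 nM was pre-exposed to compound 30 min; 0.5 mM cumene hydroperoxide and 1 mM GSH served as substrates.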

Measured: Potency

Nc1ccc(-c2ccc3ccccc3n2)cc1
inactive: [1] | [2] | [3]

COc1cccc(OC)c1OCCNCC1CSc2ccccc2O1 (configuration not stated)
inactive: [1] | [2] | [3]

c1ccc2nc(C3=NCCN3)ccc2c1
inactive: [1] | [2] | [3]

C=C(C)C1CC=C(C(=O)O)CC1 (configuration not stated)
inactive: [1] | [2] | [3]

N#CC(C#N)=C(N)/C(C#N)=C/c1ccc(O)cc1
inactive: [1] | [2] | [3]

N[C@@H](Cc1ccc(O)c(I)c1)C(=O)O
inactive: [1] | [2] | [3]

CCn1c(=O)[nH]c2cc(Cl)c(Cl)cc21
inactive: [1] | [2] | [3]

NC(N)=N[C@@H](CCC(=O)O)C(=O)O
inactive: [1] | [2] | [3]

CC(=O)O[C@H]1Cc2ccccc2N(C(N)=O)c2ccccc21
inactive: [1] | [2] | [3]

CC(C)NC[C@H](O)COc1ccc(CC(N)=O)cc1
inactive: [1] | [2] | [3]

CC(=O)NNC(=O)N1Cc2ccccc2Oc2ccc(Cl)cc21
inactive: [1] | [2] | [3]

C=CCNc1ncnc2ccc(Br)cc12
inactive: [1] | [2] | [3]

CN1CCc2cc(Cl)c(O)cc2[C@@H](c2ccccc2)C1
inactive: [1] | [2] | [3]

c1ccc2c(c1)CCC[C@H]2Nc1nc2ccccc2[nH]1
inactive: [1] | [2] | [3]

COc1ccccc1N1CCN(CCCNc2c(C)c(=O)n(C)c(=O)n2C)CC1
inactive: [1] | [2] | [3]

CCCCCCCCCC[Si](C)(C)CCC(=O)NC(Cc1ccc(C)cc1)c1ccccc1 (configuration not stated)
inactive: [1] | [2] | [3]

N=C(N)c1ccc(N)cc1
inactive: [1] | [2] | [3]

Nc1nc2[nH]c(=O)cnc2c(=O)[nH]1
inactive: [1] | [2] | [3]

CC(C)(CO)Cc1cc(C(C)(C)C)c(O)c(C(C)(C)C)c1
inactive: [1] | [2] | [3]

COc1cc(C(O)C(=O)O)ccc1O (configuration not stated)
inactive: [1] | [2] | [3]

CCCC(=O)NCCc1c2n(c3ccc(OC)cc13)CCCc1ccccc1-2
inactive: [1] | [2] | [3]

CCCOC(=O)c1c(-c2ccccc2)nc(CC)c(C(=O)SCC)c1CCC
inactive: [1] | [2] | [3]

CC1=C(/C=C/C(C)=C/C=C/C(C)=C\C(=O)O)C(C)(C)CCC1
inactive: [1] | [2] | [3]

CC(C)C[C@H](NC(=O)[C@H](O)[C@H](N)Cc1ccccc1)C(=O)O
inactive: [1] | [2] | [3]
